PubChem BioAssay AID1159580 (chemical genetic matrix, 2015)
“And” between values parts separate entries of the source, which are not always exact repeats. Identical values can stand only once. About 2,000 (36%) of roughly 5,500 compounds were called active. About 18% were inconclusive and are not listed. Rule as the data show it: active = normalized growth mostly below about 0.91 (no sharp cut-off); inconclusive = no clear call, values can overlap the other calls; inactive = mostly above about 0.92. This is one part of the list.

Assay: chemical genetic growth profiling, strain panel (AID 1159580);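 also: tested at 20 µM; growth read once vehicle control cultures reached saturation at 30 °C; 1 = growth at the plate median or of vehicle wells; lower values mean less growth of the strain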
Conditions: S. cerevisiae deletion strains, growth OD

Measured: normalized growth

CCc1ccc2c(O)c3c(cc2c1C(=O)OC)C(=O)c1c(O)ccc(O)c1C3=O
inactive: locus YAL013W, strain DEP1, stronger effect = lower value 0.989 | locus YAL021C, strain ccr4, stronger effect = lower value 0.963 | locus YAL026C, strain drs2, stronger effect = lower value 0.915 | locus YAL030W, strain snc1, stronger effect = lower value 0.992 | locus YBL061C, strain skt5, stronger effect = lower value 0.975 | locus YBR009C, strain hhf1, stronger effect = lower value 0.981 | locus YBR021W, strain FUR4, stronger effect = lower value 1.02 | locus YBR023C, strain chs3, stronger effect = lower value 0.975 | locus YBR171W, strain sec66, stronger effect = lower value 0.97 | locus YBR229C, strain ROT2, stronger effect = lower value 0.956 | locus YBR231C, strain swc5, stronger effect = lower value 0.997 | locus YBR279W, strain paf1, stronger effect = lower value 0.99 | locus YCL011C, strain gbp2, stronger effect = lower value 0.984 | locus YCL016C, strain dcc1, stronger effect = lower value 0.988 | locus YCL029C, strain bik1, stronger effect = lower value 0.975 | locus YCL069W, strain vba3, stronger effect = lower value 0.981 | locus YCR088W, strain abp1, stronger effect = lower value 0.981 | locus YDL005C, strain med2, stronger effect = lower value 0.997 | locus YDL035C, strain GPR1, stronger effect = lower value 0.984 | locus YDL040C, strain nat1, stronger effect = lower value 1 | locus YDL074C, strain BRE1, stronger effect = lower value 1.03 | locus YDL101C, strain DUN1, stronger effect = lower value 0.978 | locus YDL134C, strain PPH21, stronger effect = lower value 0.964 | locus YDL185W, strain tfp1, stronger effect = lower value 0.978 | locus YDL192W, strain arf1, stronger effect = lower value 0.958 | locus YDR001C, strain nth1, stronger effect = lower value 0.972 | locus YDR069C, strain doa4, stronger effect = lower value 0.909 | locus YDR101C, strain arx1, stronger effect = lower value 1.02 | locus YDR137W, strain rgp1, stronger effect = lower value 0.91 | locus YDR159W, strain sac3, stronger effect = lower value 0.944 | locus YDR162C, strain NBP2, stronger effect = lower value 0.935 | locus YDR195W, strain ref2 0.962 | locus YDR297W, strain sur2, stronger effect = lower value 0.98 | locus YDR318W, strain mcm21, stronger effect = lower value 0.951 | locus YDR334W, strain swr1, stronger effect = lower value 0.923 | locus YDR335W, strain msn5, stronger effect = lower value 0.971 | locus YDR388W, stronger effect = lower value 0.978 | locus YDR392W, strain spt3, stronger effect = lower value 0.926 | locus YDR502C, strain sam2, stronger effect = lower value 0.974 | locus YEL003W, strain gim4, stronger effect = lower value 0.996 | locus YEL037C, strain rad23, stronger effect = lower value 0.977 | locus YEL061C, strain CIN8 (second series), stronger effect = lower value 0.97 | locus YEL061C, strain CIN8, stronger effect = lower value 0.978 | locus YER015W, strain faa2, stronger effect = lower value 0.974 | locus YER016W, strain bim1, stronger effect = lower value 0.986 | locus YER110C, stronger effect = lower value 0.979 | locus YER111C, strain swi4, stronger effect = lower value 0.927 | locus YER155C, strain BEM2 (second series), stronger effect = lower value 0.909 | locus YER155C, strain BEM2, stronger effect = lower value 1 | locus YER167W, strain BCK2, stronger effect = lower value 0.987 | locus YGL078C, strain dbp3, stronger effect = lower value 1.01 | locus YGL086W, strain mad1, stronger effect = lower value 0.987 | locus YGL167C, strain pmr1, stronger effect = lower value 0.979 | locus YGL173C, strain kem1, stronger effect = lower value 0.972 | locus YGL227W, strain vid30, stronger effect = lower value 1 | locus YGL240W, strain doc1, stronger effect = lower value 0.978 | locus YGL248W, strain PDE1, stronger effect = lower value 0.955 | locus YGL253W, strain hxk2, stronger effect = lower value 0.982 | locus YGR135W, strain pre9, stronger effect = lower value 0.94 | locus YGR252W, strain gcn5, stronger effect = lower value 0.977 | locus YHR013C, strain ard1, stronger effect = lower value 0.996 | locus YHR027C, strain rpn1, stronger effect = lower value 0.994 | locus YHR030C, strain SLT2, stronger effect = lower value 0.986 and 0.951 | locus YHR079C, strain IRE1 (second series), stronger effect = lower value 0.997 | locus YHR079C, strain IRE1, stronger effect = lower value 0.954 | locus YHR094C, strain hxt1, stronger effect = lower value 0.978 | locus YHR129C, strain ARP1, stronger effect = lower value 0.978 | locus YHR142W, strain chs7, stronger effect = lower value 0.879 | locus YHR200W, strain rpn10, stronger effect = lower value 0.963 | locus YIL066C, strain RNR3, stronger effect = lower value 0.966 | locus YIL073C, strain SPO22, stronger effect = lower value 1.03 | locus YIL125W, strain kgd1, stronger effect = lower value 0.989 | locus YIR030C, strain dcg1, stronger effect = lower value 0.998 | locus YJL092W, strain hpr5, stronger effect = lower value 0.976 | locus YJL095W, strain BCK1 (second series), stronger effect = lower value 0.973 | locus YJL095W, strain BCK1, stronger effect = lower value 0.928 and 0.964 | locus YJL115W, strain asf1, stronger effect = lower value 0.966 | locus YJL129C, strain trk1, stronger effect = lower value 0.986 | locus YJL134W, strain LCB3, stronger effect = lower value 0.99 | locus YJL154C, strain vps35, stronger effect = lower value 0.987 | locus YJL164C, strain tpk1, stronger effect = lower value 0.968 | locus YJL166W, strain qcr8, stronger effect = lower value 0.961 | locus YJL168C, strain set2, stronger effect = lower value 0.982 | locus YJL187C, strain SWE1 (second series), stronger effect = lower value 0.959 | locus YJL187C, strain SWE1, stronger effect = lower value 0.98 | locus YJR043C, strain POL32, stronger effect = lower value 0.979
active: locus YFR010W, strain ubp6, stronger effect = lower value 0.874
